# In the supplement of paper PMC4466140:
# B1: unnamed (peptide)
# chain: NRARYLPQNPDIIAG
# Biological target: ScBbc1
# Test: SPOT peptide array binding signal intensity (averaged, normalized) (arbitrary units (background-subtracted, floor 0; scale differs between SH3 domains)); higher = stronger binding of the SH3 domain to the peptide
# Outline: (§1)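 GST-SH3 fusions from four yeast species, purified on glutathione Sepharose, were incubated at 10 μg/ml overnight at 4°C on membranes of synthetic 15-mer peptides in which cysteines were replaced with serines. Binding signal is the normalized, background-subtracted spot intensity averaged over replicates, in domain-specific arbitrary units.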
row,Binder,SPOT peptide array binding signal intensity
1,B1,≤ 0

# Biological target: ScBem1-D1
# Test: as above
# Outline: as §1
row,Binder,SPOT peptide array binding signal intensity
1,B1,7

# Biological target: ScBzz1-D1
# Test: as above
# Outline: as §1
row,Binder,SPOT peptide array binding signal intensity
1,B1,7

# Biological target: ScBzz1-D2
# Test: as above
# Outline: as §1
row,Binder,SPOT peptide array binding signal intensity
1,B1,≤ 0

# Biological target: ScCyk3
# Test: as above
# Outline: as §1
row,Binder,SPOT peptide array binding signal intensity
1,B1,3

# Biological target: ScFus1
# Test: as above
# Outline: as §1
row,Binder,SPOT peptide array binding signal intensity
1,B1,≤ 0

# Biological target: ScHof1
# Test: as above
# Outline: as §1
row,Binder,SPOT peptide array binding signal intensity
1,B1,1.5

# Biological target: ScHse1
# Test: as above
# Outline: as §1
row,Binder,SPOT peptide array binding signal intensity
1,B1,647

# Biological target: ScLsb1
# Test: as above
# Outline: as §1
row,Binder,SPOT peptide array binding signal intensity
1,B1,1.5

# Biological target: ScLsb2
# Test: as above
# Outline: as §1
row,Binder,SPOT peptide array binding signal intensity
1,B1,≤ 0

# Biological target: ScLsb3
# Test: as above
# Outline: as §1
row,Binder,SPOT peptide array binding signal intensity
1,B1,58

# Biological target: ScLsb4
# Test: as above
# Outline: as §1
row,Binder,SPOT peptide array binding signal intensity
1,B1,≤ 0

# Biological target: ScMyo3
# Test: as above
# Outline: as §1
row,Binder,SPOT peptide array binding signal intensity
1,B1,≤ 0

# Biological target: ScMyo5
# Test: as above
# Outline: as §1
row,Binder,SPOT peptide array binding signal intensity
1,B1,9.25

# Biological target: ScNbp2
# Test: as above
# Outline: as §1
row,Binder,SPOT peptide array binding signal intensity
1,B1,≤ 0

# Biological target: ScPex13
# Test: as above
# Outline: as §1
row,Binder,SPOT peptide array binding signal intensity
1,B1,2.75

# Biological target: ScRvs167
# Test: as above
# Outline: as §1
row,Binder,SPOT peptide array binding signal intensity
1,B1,5.83

# Biological target: ScSho1
# Test: as above
# Outline: as §1
row,Binder,SPOT peptide array binding signal intensity
1,B1,87.5

# Biological target: ScSla1-D1-D2
# Test: as above
# Outline: as §1
row,Binder,SPOT peptide array binding signal intensity
1,B1,≤ 0

# Biological target: ScSla1-D3
# Test: as above
# Outline: as §1
row,Binder,SPOT peptide array binding signal intensity
1,B1,≤ 0

# Biological target: SpAbp1-D1
# Test: as above
# Outline: as §1
row,Binder,SPOT peptide array binding signal intensity
1,B1,≤ 0

# Biological target: SpBbc1
# Test: as above
# Outline: as §1
row,Binder,SPOT peptide array binding signal intensity
1,B1,≤ 0

# Biological target: SpBzz1-D1
# Test: as above
# Outline: as §1
row,Binder,SPOT peptide array binding signal intensity
1,B1,31.5

# Biological target: SpBzz1-D2
# Test: as above
# Outline: as §1
row,Binder,SPOT peptide array binding signal intensity
1,B1,0.75

# Biological target: SpCyk3
# Test: as above
# Outline: as §1
row,Binder,SPOT peptide array binding signal intensity
1,B1,≤ 0

# Biological target: SpHof1
# Test: as above
# Outline: as §1
row,Binder,SPOT peptide array binding signal intensity
1,B1,32.8

# Biological target: SpHof1-2
# Test: as above
# Outline: as §1
row,Binder,SPOT peptide array binding signal intensity
1,B1,13

# Biological target: SpHof1-3
# Test: as above
# Outline: as §1
row,Binder,SPOT peptide array binding signal intensity
1,B1,251

# Biological target: SpHse1
# Test: as above
# Outline: as §1
row,Binder,SPOT peptide array binding signal intensity
1,B1,204

# Biological target: SpLsb1
# Test: as above
# Outline: as §1
row,Binder,SPOT peptide array binding signal intensity
1,B1,2

# Biological target: SpLsb4
# Test: as above
# Outline: as §1
row,Binder,SPOT peptide array binding signal intensity
1,B1,38

# Biological target: SpMyo1
# Test: as above
# Outline: as §1
row,Binder,SPOT peptide array binding signal intensity
1,B1,7

# Biological target: SpNbp2
# Test: as above
# Outline: as §1
row,Binder,SPOT peptide array binding signal intensity
1,B1,3

# Biological target: SpPex13
# Test: as above
# Outline: as §1
row,Binder,SPOT peptide array binding signal intensity
1,B1,1

# Biological target: SpRvs167
# Test: as above
# Outline: as §1
row,Binder,SPOT peptide array binding signal intensity
1,B1,5.67

# Biological target: SpSla1-D1-D2
# Test: as above
# Outline: as §1
row,Binder,SPOT peptide array binding signal intensity
1,B1,≤ 0

# Biological target: SpSla1-D3
# Test: as above
# Outline: as §1
row,Binder,SPOT peptide array binding signal intensity
1,B1,≤ 0
